The source of these data is PubChem BioAssay AID1259240 (Keith Lab, Institute of Cancer Science, University of …, 2017).

Molecules are shown by their SMILES. Unmarked numbers belong to inactive results. Activity calls are given as the source filed them. No stated cut-off is given here; in the data, active means fold change mostly below about -2 (no sharp cut-off); inactive means mostly above about -1.8.

A short description of this assay: TERT promoter activity modulators, primary screen, cell-based, luciferase reporter, human (AID 1259240). The note with it: A2780 TERT promoter luciferase reporter, 16 h; at 20 µM, fold versus average of vehicle-only wells.
Turning to `CCCN1CN=C(Nc2nc(C)c3ccc(C)cc3n2)NC1`, the fold change is -2.8 (active). With `CN1CCN(C(=O)c2cc3c(=O)[nH]c4ccccc4c3n2C)CC1`, the fold change was -1.19.

For `CCCCN(C)C(=O)Cn1c(=O)oc2cc(S(=O)(=O)N3CC(C)CC(C)C3)ccc21` (stereo not given), the fold change is 1.08. As to `CC(C)SC1=NSC2=NC(=O)/C(=C\c3ccco3)C(=N)N21`, the fold change was 1.5. For the compound `COc1cc(-c2nc3sccn3c2Nc2ccc(OC)c(OC)c2)ccc1O`, the fold change is -1.31. As for `Cc1ccc(CN2C(=O)C(C(C)C(=O)NCC3CCCO3)Sc3ccccc32)cc1` (stereo not given), the fold change was -1.61. The same measure, in the same setting: as for `Cc1ccc2c(C)nc(NC3=NCN(CCN4CCOCC4)CN3)nc2c1`, the figure is 1.05. `O=C(O)CN1C(=O)/C(=C/c2ccc(SCc3ccco3)o2)SC1=S`: the fold change was -1.49. Turning to `COc1ccc(-c2nc(CSc3nc4c(c(=O)[nH]3)CCC4)c(C)o2)cc1`, the outcome was inactive.

Regarding `O=C(Cc1ccc(NC2=NC3CS(=O)(=O)CC3S2)cc1)N1CCN(c2ncccn2)CC1` (stereo not given), the fold change was 1.14.

As to `COc1ccc(-c2n[nH]c3c2C(c2ccc(Cl)cc2)NC3=O)cc1` (stereo not given), the fold change was -3 (active). The same measure, in the same setting: as for `CCc1ccc(CNc2ccc3c(c2)ncn3C(C)C)cc1`, the figure is -2.78 (active); as for `CCOC(=O)Cc1nnc2c(Nc3ccccc3Cl)nc3nonc3n12`, -1.8; as for `Cc1cc2c(c(=O)[nH]1)C(=O)O/C2=C\c1cc([N+](=O)[O-])ccc1O`, -1.57. For the compound `Cc1nc2sc3c(NC4CCCCC4)ncnc3c2c2c1COC(C)(C)C2`, the fold change was -1.55. As for `CCOc1ccc2c(c1)CN(c1ccc(Cl)cc1)CO2`, the fold change was -1.19.

On to `COc1ccccc1Nc1nc(N)nc(CN2CCN(C)CC2)n1`, for which the fold change was -3.68 (active). Regarding `CS(=O)(=O)Nc1ccc(C2=NN(C(=O)c3ccco3)C(c3ccco3)C2)cc1` (stereo not given), the fold change was 1.01. `CCOc1cc2c(cc1OCC)C(c1cc(OC)c(OC)c(OC)c1)CC(=O)N2` (stereo not given): the fold change was -1.02. The same measure, in the same setting: as for `COc1cccc(-c2nc(S(=O)(=O)c3ccc(C)cc3)c(N(C)C)o2)c1`, the figure is -1.82; as for `Cc1c(NC(=O)c2cc(CC(C)C)on2)c(=O)n(-c2ccccc2)n1C`, -1.7. Same read-out and setting: the figure for `CCOC(=O)C1CCCN(c2c(N3CCOCC3)c(=O)c2=O)C1` (stereo not given) is -1.15. Turning to `CN1C(=O)/C(=C/c2cn(CC(=O)N3CCCc4ccccc43)c3ccccc23)c2ccccc21`, the fold change is 1.47. The same measure, in the same setting: as for `CC(C)C(NC(=O)CN1C(=O)c2ccccc2S1(=O)=O)C(C)C`, the figure is -2.34 (active); as for `Cc1ccc(C)c(N2CCN(C(=O)CCCc3nnc4n5nc(C)nc5c5ccccc5n34)CC2)c1`, -1.04; as for `CCN(CC)C(=O)Nc1ccc2snnc2c1`, -1.04. Consider `COc1ccc(S(=O)(=O)NC(C)(C)CO)cc1-c1nnc2c3ccccc3c(C)nn12`, for which the fold change is -1.26.

On to `CC(C)CCNS(=O)(=O)c1ccc2c(c1)n(C)c(=O)c(=O)n2C`, for which the fold change was 1.28. For the compound `Cc1ccc(S(=O)(=O)NCCOc2nc(N(C)C)nc(N3CCOCC3)n2)cc1`, the fold change is -1.03. Take `COc1ccc(Cl)cc1N1CC(O)=C(c2nc3ccccc3c(=O)[nH]2)C1=N`: the call was inactive. For the compound `COc1cc2c(c(OC)c1)C(c1ccc(Br)cc1)CC(=O)N2` (stereo not given), the fold change was 1.09.

As to `O=C(NCCCN1CCCC1)c1ccc2nc(N3CCOCC3)sc2c1`, the fold change was -1.09. Turning to `CCCSc1nnc2c3ccccc3n(CC)c2n1`, the fold change is -1.73.

Regarding `CCN1CCN(CCNc2cc(C)nc3c(-c4ccc(OC)c(OC)c4)c(C)nn23)CC1`, the fold change is -1.31. On the same count and under the same terms, the figure for `Cc1csc(NC(=O)C2CCCN2S(=O)(=O)c2cccc3cccnc23)n1` (stereo not given) is -1.27.

With `O=C(NCCc1c[nH]c2ccccc12)c1cc2ccccn2n1`, the fold change was 1.7.

Take `Fc1ccc(OCc2nc(-c3ccc(-n4cccc4)cc3)no2)cc1`: the fold change was -1.22. As for `CCOC(=O)N1CCC(Nc2c(N3CCOCC3)c(=O)c2=O)CC1`, the fold change is -1.09.

As for `CN(C1=NS(=O)(=O)c2cc([N+](=O)[O-])ccc21)c1ccccc1`, the fold change is -2.35 (active). For `NC(=O)c1ccc(N=c2oc3ccccc3cc2S(=O)(=O)c2ccccc2)cc1`, the fold change is 1.06.
